The whole screen tested about 31,000 sequences, of which about 1,400 (4.5%) were called active. This excerpt belongs to a sample that is enriched for actives. Unmarked numbers belong to inactive results.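 Rule for the calls: active = median seed-adjusted z-score above 1 or below -1; inactive = the rest.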

A short description of the experiment: Novel Modifiers of Survival Motor Neuron (SMN) Protein: Gene Identification via Genome-wide siRNA Screen.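 Note: luminescence tracks full-length SMN protein made from the SMN2 reporter.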 As to conditions: HEK293T SMN2-luciferase reporter, siRNA knockdown, 72 h; actives lie on both sides. The method, boiled down:
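Genome-wide siRNA screen (10418 genes, 3 siRNAs each, 1 pmol per well) by reverse transfection in HEK293T cells stably carrying an SMN2-luciferase reporter; luminescence after 72 hours, normalized to negative-control siRNA, log10-transformed, MAD-scored.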
Regarding AAUUCAAGCUAUGAAGAUATT against ACO2, the median seed-adjusted z-score is -1.57 (active).
The figure for GGAUGUGGUUUAUUAUACATT against SLC16A9 is 0.125; for GCCUACAAGCAGAUUCAAATT against PTRH2 it is 0.0467.
As for GGCUGUCCUUAGUACCAGATT against CFTR, the figure is -1.23 (active); as for CCGUAGCAAUAGUAGGUGUTT against UBA5, -0.105.
As to GCGUCGUGGUCAUGAACAATT against PIP5K1C, the median seed-adjusted z-score is -0.13.
Turning to GCCCUCUGUUGGAUAUCUATT against AZIN1, the median seed-adjusted z-score is -1.14 (active).
Regarding CGGAAGGACAGACAAGUAATT against SIGLEC9, the median seed-adjusted z-score was 0.
As for GGUCAUUGUGAAAAGUAGATT against GCLM, the figure is 0.0509.
Regarding CCGGUCAACUGUUACGUAUTT against GJA5, the median seed-adjusted z-score was 0.707.
As for CAGGUCGACUGAUAGAUCATT against DDX42, the median seed-adjusted z-score is -2.13 (active).
Regarding CGAUUGCCCAUCAUCCUGATT against HAO2, the median seed-adjusted z-score is 0.039.
The figure for GAGUUGUCGACACCACUUATT against PROS1 is 0.436.
On to AGACCAAGAGCGCAUCAAATT against JUNB, for which the median seed-adjusted z-score was -0.224.
With GAUCCAAUGUAAACGUGGATT against GRLF1, the median seed-adjusted z-score was 0.0307.
The figure for GCUAUACGGUUGACAACGATT against ISLR is 0.00807; for GAGUCAUAGUUGCAGCUGATT against PSMB5 it is -1.37 (active).
As for GCAGAUCUCGCUACAGGGATT against SFRS2B, the figure is -0.272; as for CCAUUGUCUUCCACCGAAATT against RAN, -3.09 (active); as for GGAGGAUCUUGUACCCAGATT against PNKP, -0.0563.
With CAAGCUCUGAUAUACCGAATT against HIVEP1, the median seed-adjusted z-score is 0.532.
In the case of CGUCAUCCCUCAACAAGAATT against ATP2B2, the median seed-adjusted z-score was 1.37 (active).
The figure for GGCUUAUGGAGAUAUGAAUTT against PPFIA2 is 0.176; for CCAUCGUCAUGGAUCCAGATT against KDR it is 0.0728; for GCAAGAUCCCAAAUCAGCATT against ADAT1 it is 0.404.
For GGGUACAAGUUACCUAAUATT against TDRD6, the median seed-adjusted z-score is 0.
As for AGCUAGGCCUGGAUAUCGATT against KRT83, the figure is 1.15 (active); as for CGCAAAAAGGCAGACGAAATT against DUX5, -0.295.
The figure for GGAAUUCUUUGGGCUGAAATT against MMP1 is 0.205; for CCAUCACCUUCAAUCCGCUTT against PEMT it is 0.0218; for UGGGAGAAGUACAACAAUATT against FAM12A it is 0.08.
The figure for GAAUGGAAGAUUUCACCUUTT against SNAPC3 is -1.72 (active); for GAUCGAUUCAUACCAUAUATT against MCM8 it is 0.279; for CAACUGCAGCAGAUUCUAATT against MNAT1 it is -0.335.
As to ACCGAGACCUCAAACCUGATT against PSKH1, the median seed-adjusted z-score was -2.03 (active).
The figure for GCCUGGAUGAAUUCGAUUATT against UBE4A is -0.285; for GGAUCACGCAGCUCAAGAUTT against TBX1 it is -0.744.
Turning to CGACUGGAUUAAGCAGUAUTT against ATP6V1C1, the median seed-adjusted z-score is 0.0821.
In the case of CAGUUGAUUUAAGAGGUAATT against PRPF4B, the median seed-adjusted z-score was -2.29 (active).
For the sequence GAAACAUCAUUUUUGCGAATT against THBS4, the median seed-adjusted z-score was -0.28.
Consider GGCUUCAGGUUAUAGUCAATT against OTX2, for which the median seed-adjusted z-score was -0.00351.
Regarding GAACUAUGAAUAAAGCUUUTT against HAGHL, the median seed-adjusted z-score is -0.334.
Regarding GCAAGAAGAGAUUAGCAAATT against EIF2C2, the median seed-adjusted z-score was -0.183.
As for GGAAGUUGUUCAACGAGAUTT against MLPH, the figure is -1.2 (active); as for CAGCGUGCAUUUUCACUAATT against AKAP11, -0.0405.
As to GAAUUACAGUGACAGUUCATT against AP3M1, the median seed-adjusted z-score is 0.
As for GGAGAUCUAUUCAAUGGGATT against SRPK1, the figure is 0.37; as for CAGCCAUGAUAAUAAAGCUTT against RARRES2, -0.125; as for CUAGUUUGUUGCAAAAUAATT against CDKN2C, -0.0789.
For the sequence GCCGAGUCAGUAUCUAUGATT against STARD13, the median seed-adjusted z-score is -0.0337.
The figure for GGACAAACACGGACAGUAUTT against EPHB4 is -0.143; for CUAUAUCUCCAACACUUUUTT against SMARCD3 it is 0.247.
Turning to AAUUCGAUAUGUUCAGCAATT against GPX4, the median seed-adjusted z-score was -1.18 (active).
As for GGAUUAACAUAUGAUGACATT against ADAM18, the figure is -0.913; as for GGGCAACAGUUGAACACCATT against PDK4, -0.693; as for GUAGGUGAGUGGAAAUUCATT against DRD2, -0.0273.
Turning to GCUCUGAAUUCAGUGUUUATT against HTR3E, the median seed-adjusted z-score was -0.717.
As for CCAAGAUGCUCAGUCAUCATT against MAP4K1, the figure is 0.
Take GAAUAUCGGUUGGAUUAUATT against ITGAV: the median seed-adjusted z-score was 1.17 (active).
The figure for GCAAGAAAAAUCUAAGGAATT against ZNF57 is 0.
As for GGCUACAAUUUAAGACGAUTT against TNR, the figure is 0.498.
As for CACCGUUCAUCUGCACAGATT against KATNA1, the figure is -0.471.
Regarding CGUUCUAUCAACAAACUCATT against EIF2S1, the median seed-adjusted z-score was -0.175.
As for GAAUCAACUUUGCCGUGUUTT against SHMT2, the figure is -0.0453.
In the case of AACCUAUAAUGAGGAUGUATT against ZNRF2, the median seed-adjusted z-score was 0.
The figure for AGAUGGAAGCGAAAACUGATT against NFATC1 is 0.00712.
As to CUGUUUGGUUUAUUCGAUUTT against ZW10, the median seed-adjusted z-score was 0.199.
Take GAUGAUCGCUUCAACCUGATT against DDX6: the median seed-adjusted z-score was 1.12 (active).
As for CAGUGUAUCUUCAUAAGAUTT against TAF1L, the figure is 0.289.

These data come from PubChem BioAssay AID1347426 (Functional Genomics Laboratory (NCATS/FGL), 2020).
